Over roughly 33,000 sequences, “E-score (-0.5 to 0.5)” has its median near -0.035; the highest 2% begin near 0.35. What follows is part of a selection rich in the highest values, with near analogues and random picks from the rest.
Each sequence was assayed against T1, Pdr3 (UniProt P33200) (assay: PBM E-score (8-mer binding enrichment) (E-score (-0.5 to 0.5)); higher = stronger / more preferred TF binding). Settings: protein concentration: 200 nM; construct: GST-full length.
T1 sequence: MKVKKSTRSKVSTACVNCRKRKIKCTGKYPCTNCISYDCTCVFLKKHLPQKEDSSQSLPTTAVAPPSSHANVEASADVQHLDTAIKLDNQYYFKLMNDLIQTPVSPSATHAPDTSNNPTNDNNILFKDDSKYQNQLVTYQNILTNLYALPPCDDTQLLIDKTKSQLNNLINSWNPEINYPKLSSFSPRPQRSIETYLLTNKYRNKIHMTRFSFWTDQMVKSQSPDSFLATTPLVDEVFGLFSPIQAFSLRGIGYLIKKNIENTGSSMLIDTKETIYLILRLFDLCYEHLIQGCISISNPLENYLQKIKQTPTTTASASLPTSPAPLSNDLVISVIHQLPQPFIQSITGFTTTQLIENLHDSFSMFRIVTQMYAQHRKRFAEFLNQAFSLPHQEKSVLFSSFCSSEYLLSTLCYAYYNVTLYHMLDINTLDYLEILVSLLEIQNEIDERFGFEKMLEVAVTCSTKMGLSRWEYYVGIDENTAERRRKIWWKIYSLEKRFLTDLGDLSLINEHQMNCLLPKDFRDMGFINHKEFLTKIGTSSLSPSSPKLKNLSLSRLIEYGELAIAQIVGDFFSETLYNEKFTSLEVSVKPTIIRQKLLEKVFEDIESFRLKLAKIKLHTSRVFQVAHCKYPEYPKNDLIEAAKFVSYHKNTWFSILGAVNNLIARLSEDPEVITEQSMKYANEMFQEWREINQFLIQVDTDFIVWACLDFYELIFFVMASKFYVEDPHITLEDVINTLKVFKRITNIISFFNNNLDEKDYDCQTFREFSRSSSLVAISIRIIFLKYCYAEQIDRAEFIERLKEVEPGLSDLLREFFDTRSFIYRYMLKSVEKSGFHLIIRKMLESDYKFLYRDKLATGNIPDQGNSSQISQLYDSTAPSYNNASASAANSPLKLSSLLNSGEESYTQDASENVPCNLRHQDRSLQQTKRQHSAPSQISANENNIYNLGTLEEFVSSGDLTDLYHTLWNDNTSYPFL
Description: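 Universal 'all 10-mer' protein binding microarrays (Agilent AMADID 015681) probed with GST-tagged S. cerevisiae TFs (full-length or DBD) made by in vitro transcription/translation (PURExpress), about 100-200 nM. Bound TF was detected with fluorescent anti-GST. Each ungapped 8-mer (which stands for itself and its reverse complement) is scored by the PBM enrichment score (E-score), a modified Wilcoxon-Mann-Whitney statistic from -0.5 to +0.5, computed with the Universal PBM Analysis Suite. Scale: above 0.35 generally sequence-specific binding.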

| Sequence | PBM E-score |
| --- | --- |
| CAGTTTCC | 0.253 |
| AGACCGGA | 0.254 |
| AGATCCAG | 0.112 |
| GGTTCCGA | 0.476 |
| CCCACGGG | 0.311 |
| CTCCACGC | -0.165 |
| GCGACGGA | 0.374 |
| AGATCCGG | 0.362 |
| ATAGCTAC | -0.0621 |
| CCCCCGGC | 0.037 |
| ACCGCGCG | 0.397 |
| ATACGAAA | 0.182 |
| CACTCAAC | -0.0691 |
| ATATTCCC | 0.266 |
| CGCTACCG | 0.141 |
| AAGCCCGT | -0.162 |
| CAGGCGTA | -0.145 |
| CGCGCTAA | 0.205 |
| GCACCGGA | 0.377 |
| AGCGAACG | -0.134 |
| AGCCTTAG | -0.37 |
| AAGACAAA | -0.103 |
| CCGGGACG | 0.365 |
| CCCACGGA | 0.424 |
| CAGGAAAA | 0.0238 |

| Sequence | PBM E-score |
| --- | --- |
| GTGGCCGA | 0.107 |
| TATCGGCA | 0.101 |
| GTAAGAAC | -0.0573 |
| CGGCTTGC | 0.197 |
| GCTTTAGA | -0.238 |
| ACCCGCCA | 0.0368 |
| TCCCCCGA | 0.0813 |
| CATTCCTA | -0.14 |
| TTACGGAA | 0.419 |
| CGTATTTA | 0.164 |
| CTAACGAA | -0.0337 |
| CAGCGGAC | 0.176 |
| CCCGCATC | 0.0416 |
| ATGATCTA | 0.0443 |
| AACTTAAT | 0.115 |
| CCGATTCC | 0.395 |
| CTGGATCC | 0.285 |
| AGGAAACG | -0.0809 |
| CGCGGCAC | 0.385 |
| AATTCCAT | 0.156 |
| AGATGCGC | 0.0125 |
| CCACCACC | -0.0836 |
| CGGAAACC | 0.425 |
| CGGAATCA | 0.456 |
| AGCTCCGC | 0.287 |

| Sequence | PBM E-score |
| --- | --- |
| CGGTACCC | -0.0572 |
| GGCTGTTA | 0.0369 |
| GATCGGAC | 0.362 |
| ACCGGTTG | 0.208 |
| CCGGGAAG | 0.359 |
| ATTCCCGA | 0.212 |
| ATCGGAGC | 0.275 |
| ATTTTCCC | 0.151 |
| CCTGGGAA | -0.0887 |
| CTGCCCCA | -0.045 |
| CTAGCAAA | -0.187 |
| GGGAACAC | 0.183 |
| CCCCTTTC | 0.00738 |
| ATCGCCGA | 0.154 |
| ACGTCAGG | -0.326 |
| CGGGATCC | 0.417 |
| CCGTACGA | 0.00505 |
| CCGGCCTA | 0.184 |
| CGATAGGC | -0.216 |
| AACGGAAA | 0.464 |
| CCAGCCTA | -0.182 |
| GCCGGACA | 0.315 |
| GGGAACTA | 0.0485 |
| AACCCCGG | 0.312 |
| AAGATGAC | -0.202 |

| Sequence | PBM E-score |
| --- | --- |
| GACGGAGA | 0.322 |
| TGTCGCAA | -0.0293 |
| AACAGGGT | -0.0562 |
| AAGCCTGT | 0.028 |
| ATTGTGGC | 0.0289 |
| CTAGGACA | -0.0782 |
| ACGGAGAC | 0.321 |
| AACCCGCA | 0.18 |
| TCCGGCGA | 0.356 |
| CCGCCGTC | 0.168 |
| CGGAATAG | 0.418 |
| CGAGTCGC | -0.0735 |
| ACCTCAAG | -0.0979 |
| ATCAGCGC | 0.207 |
| ACGAGGCA | -0.211 |
| GGGAAACA | 0.161 |
| TGTCGGAA | 0.383 |
| CAAGGGCA | -0.0651 |
| AACCCGGC | 0.289 |
| AGAGGATG | 0.0386 |
| TCGAGGCA | -0.123 |
| CTCTCGGC | 0.118 |
| GTTCCGCA | 0.462 |
| TCGACCGA | 0.0776 |
| GGGCGGTA | 0.195 |

| Sequence | PBM E-score |
| --- | --- |
| ATTCAAAA | 0.0638 |
| CTAACAGA | -0.028 |
| ACGGAACG | 0.48 |
| CACGGACC | 0.378 |
| AATCCCGC | 0.333 |
| CCTATCCC | 0.188 |
| GCGGATCC | 0.409 |
| ACGCCGGA | 0.289 |
| AACGGAGT | 0.373 |
| CCGTGTCC | 0.356 |
| GACTAACC | -0.2 |
| AATCCCCG | 0.296 |
| CACCGCGC | 0.166 |
| GCGCGGCC | 0.219 |
| ACACTTCC | 0.184 |
| CCTGTAGC | -0.282 |
| TCGATAGA | -0.125 |
| CCGCCACC | 0.0657 |
| GACTCACC | -0.126 |
| CTGAAGTC | 0.0005 |
| AGGCAGCA | -0.0599 |
| TCCACGGA | 0.477 |
| ATATCTGC | -0.044 |
| ACCGCGTC | 0.0777 |
| GCGACGCA | -0.126 |

| Sequence | PBM E-score |
| --- | --- |
| ATGGGCCG | 0.0292 |
| CATTTGTA | -0.0519 |
| AGCCTAAT | -0.208 |
| CTCTCTGC | -0.0361 |
| GCGTGTCC | 0.201 |
| CAGTGAGG | -0.309 |
| GGGGAAAC | 0.206 |
| ATCCCGAT | 0.302 |
| ATAACGGA | 0.386 |
| CTCGCTGC | 0.00281 |
| AATTCGGG | 0.153 |
| ACGACGGA | 0.328 |
| CAACCGGG | 0.129 |
| GTCTAGGA | -0.256 |
| CACTCATG | -0.257 |
| GCGGATTA | 0.204 |
| ACCCCGGA | 0.352 |
| CCGGATTA | 0.385 |
| ACCGGGTC | 0.184 |
| ATTCCACA | 0.204 |
| CTGAAATC | 0.0707 |
| GGTCCGGA | 0.413 |
| AGTTTCCA | 0.0305 |
| CCCGGATA | 0.34 |
| AGGGACAG | -0.3 |

| Sequence | PBM E-score |
| --- | --- |
| CCGCCAGC | 0.105 |
| CCGACGAA | 0.193 |
| ACTCCCGA | 0.0347 |
| AAAACGGA | 0.314 |
| CGCTTCCA | -0.00125 |
| CACGGAAG | 0.386 |
| CCACGTGA | -0.0844 |
| CGAGAGGC | -0.119 |
| CGCCGGCG | 0.452 |
| AATTTGCT | -0.114 |
| GCCGGAGA | 0.244 |
| TGGAGTAA | -0.0368 |
| CGGAAAAG | 0.415 |
| ATCCTTGG | -0.0819 |
| CGATCCCC | 0.0699 |
| ATCGCCGC | 0.166 |
| CGGGATAA | 0.408 |
| AGCGTGGG | -0.253 |
| AAGCGATC | 0.0113 |
| AGCCGGCA | 0.339 |
| CCCGCCGG | 0.373 |
| AAGCCCGG | 0.379 |

From the supplement of paper PMC3334620
